The record followed here is PubChem BioAssay.

A short description of this test: small-molecule microarray binders of probe aEGFR, primary screen, biochemical, biotinylated probe, 635/667 nm fluorescence (AID 1097).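 Further: probe is a biotinylated anti-EGFR antibody binding compounds printed on slides; score combines fluorescence near 667 nm and signal to noise of each spot.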 The conditions noted are these: higher = more signal.
In turn, `C=CCOC(=O)[C@H]1[C@@H]2C(=O)O[C@@H](c3ccccc3)[C@@H](c3ccccc3)N2[C@@H](c2ccc(OCCOC(=O)[C@H]3C[C@H]4C(=O)N5CCC[C@H]5C(=O)N4[C@H]3c3ccc(O)cc3)cc2)[C@]12C(=O)Nc1ccccc12` came in with a composite z-score of 0.127. As to `COCCCN1C(=O)[C@@]2(c3ccc([N+](=O)[O-])cc3)CC(=O)N(C3CCCCC3)[C@@H]2c2ccc(CO)cc21`, the composite z-score was -0.128.

Take `CN(C)CCCCCCNC(=O)[C@@H]1C[C@@H]2C(=O)N[C@@H](CCCCN)C(=O)N2[C@@H]1c1cccc(OCCO)c1`: the composite z-score is 1.02.

The compound `CC(C)c1ccc(NN2C(C(O)C(c3ccccc3)c3ccccc3)C=CC3C(=O)N(c4ccccc4)C(=O)C32)cc1` (stereo unspecified) had a composite z-score of 0.104.

`C=C(CCCC)C(=O)CC[C@@H](OC(=O)c1cccnc1)c1ccc(CO)o1` had a composite z-score of 0.021. In turn, `O=C(NCc1ccccc1)[C@@]1(Cc2ccccc2)N=C(c2ccc(OCCCO)cc2)O[C@H]1c1ccccc1` had a composite z-score of 0.0357. With `COCCOC(=O)N1C(=O)[C@@]2(c3cc(C#Cc4ccc(OC)cc4)ccc31)[C@H](c1ccccc1OCCO)N1[C@H](c3ccccc3)[C@H](c3ccccc3)OC(=O)[C@H]1[C@@H]2C(=O)N1CCN(c2ncccn2)CC1`, the composite z-score is -0.058. On to `O=C1NC(=O)C2C1C=CC(C(O)Cc1ccccc1)N2Nc1ccc(Cl)cc1Cl` (stereo unspecified), for which the composite z-score was -0.096. On to `CCCCN1CC=CC23O[C@@H]4/C=C\CCC(C)OC(=O)C4[C@H]2C(=O)N(CCCCCO)[C@@H]3C1=O` (stereo partly specified), for which the composite z-score was -0.227. For the compound `O=C1[C@H]2C=C(Br)[C@H](C[C@@H]2c2ccccc2)[C@@]12CO2`, the composite z-score is -0.156. Regarding `CN1C(=O)C2C=CC(C(O)c3cccs3)N(Nc3ccccc3)C2C1=O` (stereo unspecified), the composite z-score is -0.0111. `COCCOC(=O)N1C(=O)[C@@]2(c3cc(C#CCCO)ccc31)[C@H](C(=O)Nc1nc3ccccc3s1)[C@H]1C(=O)O[C@H](c3ccccc3)[C@H](c3ccccc3)N1[C@@H]2c1ccc(OCCO)cc1`: the composite z-score turned out to be 0.0848. Then `CC(C)(C)OC(=O)CC[C@@]12N=C(c3ccc(OCCCO)cc3)O[C@@H]1c1ccccc1N(CCS(=O)(=O)c1ccccc1)C2=O`, with -0.0679; and `COC(=O)[C@@]1(Cc2ccccc2)[C@H]2c3cc(C(=O)N4CCCC4)n(Cc4nc5ccccc5[nH]4)c3C[C@H]2CN1C(=O)c1ccccc1`, with 0.13. Regarding `O=C1OCCC/C=C\[C@H]2OC34C=CCN(Cn5nnc6ccccc65)C(=O)[C@H]3N(CCO)C(=O)[C@@H]4C12` (stereo partly specified), the composite z-score is -0.0015. For `COc1cc2c(cc1O)C(C1CC1)N(Cc1cc3c(cc1Br)OCO3)CC2` (stereo unspecified), the composite z-score was -0.363. Then `COCCOC(=O)N1C(=O)[C@@]2(c3cc(C#CC4=CCCCC4)ccc31)[C@H](C(=O)N1CCc3cc(OC)c(OC)cc3C1)[C@H]1C(=O)O[C@H](c3ccccc3)[C@H](c3ccccc3)N1[C@@H]2c1ccc(OCCO)cc1`, with -0.0357; and `Cc1ccc(S[C@]2(C(=O)NC(C)C)CC(=O)N(Cc3ccccc3Cl)[C@@H]2c2ccc(CO)cc2I)cc1`, with -0.287. For the compound `COCCOC(=O)N1C(=O)[C@@]2(c3cc(C#CC4=CCCCC4)ccc31)[C@H](C(N)=O)[C@H]1C(=O)O[C@H](c3ccccc3)[C@H](c3ccccc3)N1[C@@H]2c1ccc(OCCO)cc1`, the composite z-score was -0.238. With `O=C1C2C=CC(C(O)C(c3ccccc3)c3ccccc3)N(n3cnnc3)C2C(=O)N1Cc1ccccc1` (stereo unspecified) the figure was -0.167. `CC(C)(C)OC(=O)CC[C@@]1(C(=O)NCCN2CCOCC2)N=C(c2ccc(OCCCO)cc2)O[C@@H]1c1ccccc1N=[N+]=[N-]` gave a composite z-score of 0.171. Take `CN(C)C(=O)[C@@]1(Cc2ccccc2)N=C(c2ccc(OCCCO)cc2)O[C@H]1c1ccccc1N=[N+]=[N-]`: the composite z-score was 0.0595. Then `Cc1ccc(S[C@]2(C(=O)NCC(F)(F)F)CC(=O)N(C(C)C)[C@@H]2c2ccc(CO)cc2I)cc1`, with -0.2. With `CCOc1cc(C(O)C2C=CC3C(=O)N(c4ccccc4)C(=O)C3N2Nc2ccccc2)ccc1O` (stereo unspecified), the composite z-score is 0.0192. Then `C=CCNC(=O)[C@H]1[C@@H]2C(=O)O[C@@H](c3ccccc3)[C@@H](c3ccccc3)N2[C@@H](c2ccc(OCCO)cc2)[C@]12C(=O)N(C(=O)OCCOC)c1ccccc12`, with 0.107; and `C=CCN1C(=O)[C@@]2(O[C@@H](CCO)[C@H]([Si](C)(C)c3ccc(OC)cc3)[C@H]2C)c2cc(NC(=O)c3ccc(OC)cc3)ccc21`, with -0.159. As to `C[C@]1(C(=O)NC2CC2)c2ccccc2C(=O)N(Cc2cc(C(F)(F)F)cc(C(F)(F)F)c2)[C@H]1c1ccc(CO)cc1`, the composite z-score was -0.0013. As to `CC(C)OC(=O)C=C1C[C@@H](c2ccccc2C(F)(F)F)O[C@@H](c2ccccc2C(F)(F)F)O1`, the composite z-score is -0.0776. Then `CC(C)(C)OC(=O)CC[C@]1(C(=O)O)N=C(c2ccc(OCCCO)cc2)O[C@H]1c1ccccc1N=[N+]=[N-]`, with 0.285; and `O=C1OCC=C[C@H]2OC34C=CCN(c5ccc6ccccc6c5)C(=O)[C@H]3N(CCCCCCO)C(=O)[C@@H]4[C@@H]12` (stereo partly specified), with -0.256; and `COc1cc2c(cc1OC)CN(C(=O)[C@H]1[C@@H]3C(=O)O[C@@H](c4ccccc4)[C@@H](c4ccccc4)N3[C@@H](c3ccc(O)cc3)[C@]13C(=O)Nc1ccc(C#CCNC(N)=O)cc13)CC2`, with -0.02. Regarding `C=CCC(OC(C)=O)[C@@H]1[C@@H](N(Cc2cccc3ccccc23)C(=O)c2ccc(-c3ccccc3)cc2)c2cc(OCCCO)ccc2N1C(=O)Cc1ccc(OC)cc1` (stereo partly specified), the composite z-score was -0.0415.

For `COC(=O)c1c(CC[C@@H](CO)NC(=O)N2CCC[C@H]2Cn2cc(-c3ccccn3)nn2)oc(C(C)=O)c1C(=O)OC`, the composite z-score was -0.13.

`C=CCNC(=O)[C@@H]1[C@H]2C(=O)O[C@H](c3ccccc3)[C@H](c3ccccc3)N2[C@H](c2ccc(OCCO)cc2)[C@@]12C(=O)Nc1ccc(C#Cc3ccc(OC)cc3)cc12` displayed a composite z-score of 0.116. `CN1C(=O)C2C=CC(C(O)c3cc(C(F)(F)F)cc(C(F)(F)F)c3)N(N3CCCCC3)C2C1=O` (stereo unspecified): the composite z-score was 0.153. With `COCCOC(=O)N1C(=O)[C@@]2(c3cc(C#CCCO)ccc31)[C@H](C(=O)N1CCN(c3ncccn3)CC1)[C@H]1C(=O)O[C@H](c3ccccc3)[C@H](c3ccccc3)N1[C@@H]2c1ccccc1OCCO` the figure was 0.268.
